# Data from PubChem BioAssay (EPA / NIEHS).
# “And” between values parts separate entries of the source, which are not always exact repeats. Equal entries are not always repeated. Results filed as inconclusive are left out. A structure can be active in one record and inactive in another. The source made the active and inactive calls. Rule for the calls, unless noted: active = hit-call score of the fitted dose curve at least 0.9, where 1 is the maximum; inactive = score below 0.9.
# Key:
# [1] = target: Estrogen receptor (Homo sapiens) (UniProt P03372); experiment: CCTE_Deisenroth_AIME_384WELL_LUC_Active: CCTE's 384-well Estrogen Receptor Transactivation Assay with AIME metabolic competence (ERTA luciferase; metabolism positive), Deisenroth Lab (AID 2284030; active = hit-call score of the fitted dose curve at least 0.9, where 1 is the maximum)
# In short: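 Readout: bioluminescent luciferase induction in VM7Luc4E2 cells 24 hour after receiving medium from a 2 h rat hepatic S9 (induced, alginate microsphere) metabolism step. Concentrations 0.002 - 200 uM; activity scaled to 17beta-estradiol positive control.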
# [2] = CCTE_Deisenroth_AIME_384WELL_CTox_Active: Cytotoxicity Assessment (CTOX) in CCTE's 384-well Estrogen Receptor Transactivation Assay with AIME metabolic competence (metabolism positive), Deisenroth Lab (AID 2284037; active = hit-call score of the fitted dose curve at least 0.9, where 1 is the maximum;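 note: chemicals first conditioned 2 h by alginate-bound induced rat liver S9 before cells; activity means signal loss indicating cell death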)
# In short: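 Chemicals pre-incubated 2 hours with alginate-immobilised phenobarbital/beta-naphthoflavone-induced male Sprague Dawley rat liver S9, then conditioned medium applied 24 hour to VM7Luc4E2 cells. Viability by fluorogenic protease substrate; 10-point series 0.002 - 200 uM.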
# [3] = target: Estrogen receptor (Homo sapiens) (UniProt P03372); experiment: CCTE_Deisenroth_AIME_384WELL_LUC_Inactive: CCTE's 384-well Estrogen Receptor Transactivation Assay without AIME metabolic competence (ERTA luciferase; metabolism negative), Deisenroth Lab (AID 2284038; active = hit-call score of the fitted dose curve at least 0.9, where 1 is the maximum;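 note: hits raise estrogen receptor luciferase signal so potencies reflect agonists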)
# In short: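 VM7Luc4E2 ER transactivation, luciferase bioluminescence after 24 h, using medium pre-incubated 2 h with S9-free alginate microspheres. Concentrations 0.002–200 uM; gain of signal fitted relative to 17beta-estradiol.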
# [4] = CCTE_Deisenroth_AIME_384WELL_CTox_Inactive: Cytotoxicity Assessment (CTOX) in CCTE's 384-well Estrogen Receptor Transactivation Assay without AIME metabolic competence (metabolism negative), Deisenroth Lab (AID 2284039; active = hit-call score of the fitted dose curve at least 0.9, where 1 is the maximum;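 note: cell viability via live-cell protease substrate cleaved to fluorescent probe; cells exposed 24 h to medium preincubated 2 h with alginate-water beads without S9; loss of fluorescence signal means loss of viability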)
# In short: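 Metabolism-negative arm: chemicals (10-point, 0.002 - 200 uM) preincubated 2 h with alginate-water lids, medium moved onto VM7Luc4E2 cells for 24 h. Fluorescent live-cell protease readout; bidirectional curve fit.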
# [5] = target: Estrogen receptor (Homo sapiens) (UniProt P03372); experiment: CCTE_Deisenroth_AIME_384WELL_LUC_Shift: CCTE's 384-well Estrogen Receptor Transactivation Assay with AIME metabolic competence data shift (ERTA luciferase; difference in metabolism positive and negative), Deisenroth Lab (AID 2284041);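 note: shift is response with S9 minus without S9 so positive means metabolism raised ER signal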
# In short: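 Chemicals (0.002–200 uM, 10 points) pre-incubated 2 h with alginate-encapsulated induced male Sprague Dawley rat liver S9 or S9-free, then medium applied 24 h to VM7Luc4E2 cells; luciferase. Endpoint is per-concentration difference, S9-positive minus negative.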
# [6] = CCTE_Shafer_MEA_dev_firing_rate_mean: CCTE's Neural Network Formation Assay for Mean Firing Rate, Shafer Lab (AID 2284031);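 for AC50: curve fitted for loss of firing so AC50 reflects decreased mean firing rate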
# In short: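 Spike frequency (spikes/recording length, averaged over active electrodes) was recorded on days 5, 7, 9 and 12 and collapsed to AUC; rat cortical cultures received compound continuously over 12 days of network development.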
# [7] = CCTE_Shafer_MEA_dev_per_burst_spike_percent: CCTE's Neural Network Formation Assay for Percent of Spikes in a Burst, Shafer Lab (AID 2284032);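 for AC50: fitted as a decrease in burst spike percentage below DMSO baseline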
# In short: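 Value is trapezoidal AUC over recordings on days 5, 7, 9 and 12 of the well-mean fraction of spikes falling in single-electrode bursts; rat cortical cultures exposed continuously from plating, treatment renewed DIV 5 and 9, fitted downward against DMSO.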
# [8] = CCTE_Shafer_MEA_dev_active_electrodes_number: CCTE's Neural Network Formation Assay for Number of Active Electrodes, Shafer Lab (AID 2284040; active = hit-call score of the fitted dose curve at least 0.9, where 1 is the maximum;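 for AC50: potency for loss of active electrodes versus DMSO so lower counts are hits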)
# In short: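 Counts electrodes per well firing at least 5 spikes/min, recorded on days 5, 7, 9 and 12 in rat cortical cultures dosed continuously from plating (treatment refreshed DIV 5, 9). Value is the area under the curve over recordings, fitted downward relative to DMSO.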
# [9] = CCTE_Shafer_MEA_dev_burst_rate: CCTE's Neural Network Formation Assay for Burst Rate, Shafer Lab (AID 2284042);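 for AC50: potency for loss of burst rate below DMSO control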
# In short: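 Cells plated, treated day 0; recorded DIV 5, 7, 9, 12; fed and re-treated DIV 5, 9. Endpoint: bursts per recording time, active-electrode well mean, trapezoidal AUC, fitted in decreasing direction against DMSO baseline.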
# [10] = target: Estrogen receptor (Homo sapiens) (UniProt P03372); experiment: CCTE_Deisenroth_AIME_96WELL_LUC_Active: CCTE's 96-well Estrogen Receptor Transactivation Assay with AIME metabolic competence (ERTA luciferase; metabolism positive), Deisenroth Lab (AID 2284023; active = hit-call score of the fitted dose curve at least 0.9, where 1 is the maximum)
# In short: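 Metabolism-positive mode: induced rat hepatic S9 in alginate microspheres conditions test solutions (0.002 - 200 uM, 10 points) for 2 hours. VM7Luc4E2 ER luciferase reporter cells then exposed 24 h; positive-direction fit against 17beta-estradiol, n=4 typical.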
# [11] = target: Estrogen receptor (Homo sapiens) (UniProt P03372); experiment: CCTE_Deisenroth_AIME_96WELL_LUC_Inactive: CCTE's 96-well Estrogen Receptor Transactivation Assay without AIME metabolic competence (ERTA luciferase; metabolism negative), Deisenroth Lab (AID 2284025; active = hit-call score of the fitted dose curve at least 0.9, where 1 is the maximum)
# In short: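 Metabolism-negative arm: chemicals (0.002–200 uM, 10 points) incubated 2 h with alginate-water microspheres, then medium moved onto VM7Luc4E2 cells for 24 h luciferase read-out. Positive direction vs 17beta-estradiol; n≥4 experiments.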
# [12] = CCTE_Shafer_MEA_acute_per_network_burst_spike_number_mean: CCTE's Neural Acute Assay for Average Number of Spikes in a Network Burst, Shafer Lab (AID 2284019)
# In short: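 Rat cortical cultures, DIV 13/15; spike threshold 8x rms noise, 300-5000 Hz band-pass, 12.5 kHz sampling; wells need >/= 10 active electrodes. Compound 0.03-40 uM, 40 min, 37 C; % change vs own baseline, DMSO negative control.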
# [13] = CCTE_Shafer_MEA_acute_per_network_burst_spike_number_std: CCTE's Neural Acute Assay for Standard Deviation of Number of Spikes in a Network Burst, Shafer Lab (AID 2284020);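 note: fitted for decrease in spike-number SD versus DMSO so actives lower it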
# In short: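 Rat cortical cultures, DIV 13/15, 37 C; 20-min stabilisation, 40-min baseline, compound 0.03-40 uM, 40-min re-record. Spikes detected at 8x rms noise (300-5000 Hz band-pass). Readout: % change from baseline in per-burst spike-number SD.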
# [14] = CCTE_Shafer_MEA_acute_per_network_burst_electrodes_number_mean: CCTE's Neural Acute Assay for Mean Number of Electrodes in a Network Burst, Shafer Lab (AID 2284021);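 note: curves fitted for decreases only so hits reduce electrodes per burst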
# In short: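 Readout: % change in mean electrodes active per network burst, post- vs pre-treatment, each well. Spikes detected at 8x rms noise after 300-5000 Hz band-pass; rat cortical cultures, DIV 13/15, compounds 0.03-40 uM, DMSO baseline.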
# [15] = CCTE_Shafer_MEA_acute_network_burst_percentage: CCTE's Neural Acute Assay for Percentage of Network Bursts, Shafer Lab (AID 2284022);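 note: curves fitted for loss so actives lower network burst percentage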;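 for outcome: rat primary cortical neuron networks on multiwell MEA recorded 40 min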
# In short: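 Rat cortical cultures, DIV 13/15; 20 min equilibration, 40 min baseline, compound 0.03-40 uM, 40 min recording, 37 C. Spikes: 300-5000 Hz band-pass, threshold 8x rms noise. Readout: % change in network-burst spike fraction; loss direction vs DMSO.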
# [16] = CCTE_Shafer_MEA_acute_cross_correlation_area: CCTE's Neural Acute Assay for Area of Cross Correlation, Shafer Lab (AID 2284024);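 note: area under pooled inter-electrode spike cross-correlation near zero lag as percent change from own baseline; curves fitted for loss of cross-correlation area so actives lower synchrony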;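 for outcome: rat primary cortical neuron networks on 48-well MEA at DIV 13 or 15 with 40 min exposure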
# In short: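 Rat cortical cultures, DIV 13/15, MEA; spikes detected at 8x rms noise (300-5000 Hz band-pass). Compound 0.03-40 uM, ≥3 wells each. Readout: % change in pooled inter-electrode cross-correlation area vs own baseline; DMSO negative control.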
# [17] = CCTE_Shafer_MEA_acute_cross_correlation_HWHM: CCTE's Neural Acute Assay for Cross Correlation at Half Width at Half Maximum, Shafer Lab (AID 2284026);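 note: percent change per well from pre-dose baseline in spike cross-correlogram half width; hits are a decrease in cross-correlogram half width relative to DMSO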;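 for outcome: spontaneous network firing of rat primary cortical neurons on multiwell microelectrode arrays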
# In short: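 Read-out: half width at half maximum of action-potential cross-correlogram, percent change versus pre-treatment baseline, fitted in loss direction against DMSO. Rat cortical cultures, DIV 13 or 15, dosed 0.03-40 uM, 40-min recordings at 37 C.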
# [18] = CCTE_Deisenroth_AIME_96WELL_CTox_Active: Cytotoxicity Assessment (CTOX) in CCTE's 96-well Estrogen Receptor Transactivation Assay with AIME metabolic competence (metabolism positive), Deisenroth Lab (AID 2284028; active = hit-call score of the fitted dose curve at least 0.9, where 1 is the maximum)
# In short: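 Cytotoxicity in VM7Luc4E2 breast cells after 24 h exposure to medium from a 2 h metabolic pre-incubation with induced rat hepatic S9 in alginate microspheres; fluorescent live-cell protease readout, 10-point series 0.002–200 uM, n=4.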
# [19] = CCTE_Deisenroth_AIME_96WELL_CTox_Inactive: Cytotoxicity Assessment (CTOX) in CCTE's 96-well Estrogen Receptor Transactivation Assay without AIME metabolic competence (metabolism negative), Deisenroth Lab (AID 2284029; active = hit-call score of the fitted dose curve at least 0.9, where 1 is the maximum)
# In short: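 Metabolism-negative mode: alginate-water lids without rat S9, 2 h pre-incubation of 10-point series (0.002 - 200 uM). Conditioned medium on VM7Luc4E2 cells 24 h; loss of fluorescent live-cell protease signal marks cytotoxicity.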
# [20] = CCTE_Shafer_MEA_dev_bursting_electrodes_number: CCTE's Neural Network Formation Assay for Number of Bursting Electrodes, Shafer Lab (AID 2284043; active = hit-call score of the fitted dose curve at least 0.9, where 1 is the maximum;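 note: potency is for loss of bursting electrodes relative to DMSO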)
# In short: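 Rat cortical primary neurons, 48-well MEA, 16 electrodes/well; dosing DIV 0–12, re-dosed with full media change DIV 5, 9. Recordings DIV 5/7/9/12, AxIS adaptive spike detector; bursting electrode = ≥1 burst/2 min. AUC across days; loss of signal vs DMSO.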
# Estrogen receptor (Homo sapiens), sequence (P03372 whole entry, looked up): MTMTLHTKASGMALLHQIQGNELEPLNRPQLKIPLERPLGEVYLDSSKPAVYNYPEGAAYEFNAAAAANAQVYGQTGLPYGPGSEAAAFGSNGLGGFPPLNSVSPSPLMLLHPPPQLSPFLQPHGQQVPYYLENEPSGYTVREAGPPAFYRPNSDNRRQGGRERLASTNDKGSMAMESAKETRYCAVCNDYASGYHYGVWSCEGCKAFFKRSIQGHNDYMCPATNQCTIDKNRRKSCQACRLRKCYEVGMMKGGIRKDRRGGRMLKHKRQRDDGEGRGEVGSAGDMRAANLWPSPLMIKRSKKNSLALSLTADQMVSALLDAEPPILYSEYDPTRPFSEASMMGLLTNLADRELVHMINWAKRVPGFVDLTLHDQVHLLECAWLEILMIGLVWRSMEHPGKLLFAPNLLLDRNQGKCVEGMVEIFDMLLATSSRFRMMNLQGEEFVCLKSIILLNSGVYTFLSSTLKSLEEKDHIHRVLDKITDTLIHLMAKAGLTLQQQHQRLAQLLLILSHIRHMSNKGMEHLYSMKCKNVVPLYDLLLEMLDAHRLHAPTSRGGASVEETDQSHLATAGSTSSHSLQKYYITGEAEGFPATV
smiles,measurement,setting,value
CC(C)N(c1ccccc1)C(C)C,outcome,[1],inactive
same,outcome,[2],inactive
same,outcome,[3],inactive
same,outcome,[4],inactive
same,outcome,[5],inactive
c1ccc2scnc2c1,outcome,[1],inactive
same,outcome,[6],inactive
same,outcome,[7],inactive
same,outcome,[3],inactive
same,outcome,[8],inactive
same,outcome,[5],inactive
same,outcome,[9],inactive
CCCCCCCCCCCCN1CCOCC1,outcome,[1],inactive
same,outcome,[2],inactive
same,outcome,[3],inactive
same,outcome,[4],inactive
same,outcome,[5],inactive
c1ccc(Cc2ccccc2)cc1,AC50,[10],74400 nM (active)
same,outcome,[11],inactive
c1ccc(OCCOc2ccccc2)cc1,outcome,[12],inactive
same,outcome,[13],inactive
same,outcome,[14],inactive
same,outcome,[15],inactive
same,outcome,[16],inactive
same,outcome,[17],inactive
CC(=O)CC(=O)N(C)C,outcome,[1],inactive
same,outcome,[2],inactive
same,outcome,[3],inactive
same,outcome,[4],inactive
same,outcome,[5],inactive
CC/C(=C(\c1ccccc1)c1ccc(OCCN(C)C)cc1)c1ccccc1,outcome,[12],inactive
same,AC50,[13],18300 nM (active)
same,outcome,[13],inactive
same,outcome,[14],inactive
same,AC50,[15],18.3 µM (active) and 13.2 µM (active)
same,outcome,[16],inactive
same,AC50,[17],16400 nM (active)
same,outcome,[17],inactive
same,AC50,[18],7840 nM (active)
same,AC50,[19],74100 nM (active)
same,AC50,[6],32.9 nM (active)
same,AC50,[7],1980 nM (active)
same,AC50,[8],329 nM (active)
same,AC50,[9],122 nM (active)
same,AC50,[20],203 nM (active)
CC(C)(CO)CO,outcome,[12],inactive
same,outcome,[13],inactive
same,outcome,[14],inactive
same,outcome,[15],inactive
same,outcome,[16],inactive
same,outcome,[17],inactive
NC(N)=S,outcome,[1],inactive
same,outcome,[2],inactive
same,outcome,[3],inactive
same,outcome,[4],inactive
same,outcome,[5],inactive
CCCCOCCOCCO,outcome,[12],inactive
same,outcome,[13],inactive
same,outcome,[14],inactive
same,outcome,[15],inactive
same,outcome,[16],inactive
same,outcome,[17],inactive
same,outcome,[1],inactive
same,outcome,[3],inactive
same,outcome,[4],inactive
same,outcome,[5],inactive
CCn1cc(C(=O)O)c(=O)c2ccc(C)nc21,outcome,[12],inactive
same,outcome,[13],inactive
same,outcome,[14],inactive
same,outcome,[15],inactive
same,AC50,[16],3 nM (active)
same,outcome,[17],inactive
